# Measurements taken from PubChem BioAssay (NCATS).
# Inconclusive results are not listed. Unmarked numbers belong to inactive results. Active and inactive are the calls of the source. The call rests on the fitted dose curve; in most records, active means well fitted inhibition curve with a large enough effect; inconclusive means small, poorly fitted or top-dose-only effect; inactive means flat fitted curve, though single readings scatter.
# What was measured:
# [1] = test system: CRL-7250; assay: Cytotoxic Profiling of Annotated Libraries Using Quantitative High-Throughput Screening (AID 1296008); details: Five cell lines viability, CellTiter-Glo ATP luminescence, 48-72 h; max response: hits give low values; further: potency means the concentration at half of the fitted maximal effect; on max response: on the % scale 0 is the no-effect control and ±100 the full control effect
# Outline: (§1)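 Cells exposed to compounds for 48 or 72 hr at 37 degrees Celsius. Viability read as ATP-coupled luminescence with CellTiter-Glo after 10 min at room temperature.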
# [2] = test system: HaCat; assay: as above; details: Five cell lines viability, CellTiter-Glo ATP luminescence, 48-72 h; max response: hits give low values
# Outline: as §1
# [3] = test system: NIH3T3; assay: as above; details: Five cell lines viability, CellTiter-Glo ATP luminescence, 48-72 h; max response: hits give low values
# Outline: as §1
# [4] = test system: HACAT; assay: qHTS assay to identify novel small-molecules to repurpose for Merkel cell carcinoma treatment (AID 1296009); details: MCC and control cell lines, CellTiter-Glo viability, 72 h; at 44.8 µM (top of the series) unless noted
# Outline: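 Dose-response viability screen; 72 hr exposure at 37 degree celsius; CellTiter-Glo added, 10 min room temperature, luminescence read; RLUs scaled between no-cell and DMSO wells.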
# [5] = test system: KB-3-1; assay: Cytotoxic Profiling of Annotated Libraries Using Quantitative High-Throughput Screening (AID 1296008); details: Five cell lines viability, CellTiter-Glo ATP luminescence, 48-72 h; max response: hits give low values; further: potency means the concentration at half of the fitted maximal effect; on max response: on the % scale 0 is the no-effect control and ±100 the full control effect
# Outline: as §1
# Further: nearly all actives have a fitted effect of over 60% in size.
smiles,measurement,setting,value
CC(C)=C[C@@H]1[C@H](CO[C@@H]2O[C@H](CO)[C@@H](O)[C@H](O)[C@H]2O)C1(C)C,outcome,[1],inactive
same,outcome,[2],inactive
same,max response,[3],4.21%
same,outcome,[4],inactive
O=C(c1c(F)ccc(NS(=O)(=O)N2CC[C@@H](F)C2)c1F)c1c[nH]c2ncc(-c3cnc(C4CC4)nc3)cc12,Potency,[1],23.1 µM (active)
same,max response,[5],-23.7%
CNc1nc(Nc2ccc(C(=O)N3CCOCC3)cc2OC)nc2[nH]cc(Cl)c12,max response,[1],1.38%
same,Potency,[5],10.3 µM (active)
CCN(CC)C(=O)C(c1ccccc1)N1CCN(c2ccc(NC(=O)c3ccccc3-c3cccnc3)cc2F)CC1 (configuration not stated),max response,[1],-1.45%
same,outcome,[2],inactive
same,outcome,[3],inactive
same,outcome,[4],inactive
CC(=O)O[C@@]12CO[C@@H]1C[C@H](O)[C@@]1(C)C(=O)[C@H](O)C3=C(C)[C@@H](OC(=O)[C@H](O)[C@@H](NC(=O)OC(C)(C)C)c4ccccc4)C[C@@](O)([C@@H](OC(=O)c4ccccc4)C12)C3(C)C (some centres not stated),Potency,[1],0.005 µM (active)
same,Potency,[5],0.0036 µM (active)
same,Potency,[3],0.0224 µM (active)
CC1(C)SCCN(S(=O)(=O)c2ccc(Oc3ccncc3)cc2)[C@H]1C(=O)NO,max response,[1],-1.93%
same,max response,[5],-10.1%
same,max response,[3],2.44%
COc1cccc(NCCC2(c3ccccc3)CC(C)(C)OC(C)(C)C2)c1,max response,[1],-3.59%
same,max response,[5],-14.2%
same,max response,[3],-25%
CCN1C(C)(C)CC(Oc2ccc(C(=O)Nc3ccc(NC(=O)Nc4cc(C(C)(C)C)on4)cc3)nc2)CC1(C)C,max response,[1],-1.6%
same,outcome,[2],inactive
same,outcome,[3],inactive
same,outcome,[4],inactive
COc1ccccc1OCCNCC(O)CCOc1cccc2[nH]c3ccccc3c12 (configuration not stated),outcome,[1],inactive
same,outcome,[2],inactive
same,max response,[3],-5.46%
same,outcome,[4],inactive
O=S(=O)(c1ccccc1)N(CC(F)(F)F)c1ccc(C(O)(C(F)(F)F)C(F)(F)F)cc1,outcome,[1],inactive
same,outcome,[2],inactive
same,max response,[3],0.0289%
same,outcome,[4],inactive
O=C(Nc1ccccc1Br)NC1CCN(c2ccc(C(F)(F)F)cn2)C1 (configuration not stated),outcome,[1],inactive
same,max response,[5],-16.5%
same,max response,[3],-7.45%
CC(=O)O[C@@H]1C[C@@]2(C)C(CC[C@]3(C)C2CC=C2C4CC(C)(C)CC[C@]4(C(=O)O)CC[C@]23C)C(C)(C)[C@H]1O (some centres not stated),max response,[1],3.23%
same,outcome,[2],inactive
same,max response,[3],-4.52%
same,outcome,[4],inactive [at 17.4 µM]
O=C(NCCN1CCC(n2c(=O)[nH]c3ccccc32)CC1)c1cc2cc(F)ccc2[nH]1,max response,[1],4.31%
same,max response,[5],1.32%
same,outcome,[3],inactive
COc1ccc(CCCN2CCC(COC(c3ccccc3)c3ccccc3)CC2)cc1,max response,[1],-2.98%
same,max response,[5],-17.2%
COc1cc2c(cc1-c1c(C)noc1C)ncc1[nH]c(=O)n(C(C)c3ccccn3)c12 (configuration not stated),Potency,[1],5.8 µM (active)
same,outcome,[2],inactive
same,Potency,[3],7.31 µM (active)
same,outcome,[4],inactive
N#Cc1ccc(N2N=C3c4ccc(C(=O)O)cc4CC[C@@H]3[C@@H]2C2CCCC2)cc1Cl,max response,[1],1.36%
same,outcome,[2],inactive
same,max response,[3],-3.29%
same,outcome,[4],inactive
CCN(CC)CCCS(=O)(=O)N[C@H](CCc1ccccc1)c1nc(Cc2ccc(Br)cc2)no1,max response,[1],-4.82%
same,outcome,[2],inactive
same,max response,[3],-16.9%
same,outcome,[4],inactive
COc1cc(C(=O)O)ccc1NC(=O)C1NC(CC(C)(C)C)C(C#N)(c2ccc(Cl)cc2F)C1c1cccc(Cl)c1F (configuration not stated),max response,[1],-18.8%
same,outcome,[2],inactive
same,max response,[3],-5.77%
same,outcome,[4],inactive
O=C(Cc1c(F)cccc1F)Nc1cc(OCc2ccc(Cl)cc2)ccn1,max response,[1],3.56%
same,outcome,[5],inactive
same,max response,[3],-10.7%
C/C=C(/C)C(=O)O[C@@H]1C[C@@H](OC(=O)CC(C)C)C2(C)C3C(=O)C=C(C)C2C3C1(C)C (some centres not stated),max response,[1],0.438%
same,max response,[5],5.54%
same,max response,[3],-2.22%
CCCSc1nc(N[C@@H]2C[C@H]2c2ccc(F)c(F)c2)c2nnn([C@@H]3C[C@H](OCCO)[C@@H](O)[C@H]3O)c2n1,outcome,[1],inactive
same,max response,[5],-26.6%
same,max response,[3],-24.3%
C=C1C(=O)O[C@@H]2/C=C(\C)CC/C=C(/C=O)[C@H](OC)[C@@H](OC(=O)C(C)C)[C@@H]12,max response,[1],2.09%
same,outcome,[2],inactive
same,outcome,[4],inactive
Cc1c(Cl)cccc1S(=O)(=O)Nc1nc(NCCc2ccccc2)nc2c1CN(Cc1ccccc1)CC2,max response,[1],4.69%
same,outcome,[2],inactive
same,outcome,[3],inactive
same,outcome,[4],inactive
